For 39 compounds, cell growth results are on record in the supplement of paper PMC3484114.

± gives the standard deviation.

The experiment relates to OVCAR-3-derived ovarian cancer stem-like cells (spheroids). Put plainly: cell growth relative to untreated control; higher = more growth (less inhibition). Particulars: 2.29 µM; 96 h. The essentials:
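OVCAR-3 spheroid-derived stem-like cells were trypsin-dissociated, seeded at 50,000 cells/mL in stem cell medium in ultra-low attachment 96-well plates and preincubated 24 h. Compounds were then added at 2.29 uM for 96 h at 37°C, 5% CO2, in 4 replicate wells. Viability was read as TOX8 resazurin fluorescence (ex 560/em 590 nm) after 4 h. Percent growth was calculated relative to untreated wells after blank subtraction and Grubbs outlier removal.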
In the case of `O=C1Cc2c([nH]c3ccc(Br)cc23)-c2ccccc2N1`, the cell growth amounted to 109 ± 9.9%.
In turn, `COc1ccccc1/C=C1\Sc2scc(-c3cccc([N+](=O)[O-])c3)[n+]2C1=O` displayed a cell growth of 128 ± 18%.
Then `Clc1cc2nc[nH]c2cc1Cl`, with 102 ± 31%; and `C/C(NNC(=O)c1ccccc1O)=C1\C=Nc2ccccc2S1`, with 16 ± 5.3%; and `CN(NC1=NCCO1)c1ccc2ccccc2c1`, with 117 ± 18%.
Next, `COc1ccc(Cc2nc3ccccc3s2)cc1OC`: 98.9 ± 21%; `CC(/C=C/C(O)=C1/C(=O)CNC1=O)=C\[C@@H](C)[C@H]1O[C@]2(C)O[C@@H](C(=O)[C@@H]3O[C@@]32C)[C@@H]1C`: 60.3 ± 14%; `CC(=O)NCCCCCCNC(C)=O`: 119 ± 7.8%.
Next, `O=C1c2cccc(O)c2C(=O)c2c(O)cccc21`: 68.8 ± 19%; `COc1ccc2cc3[n+](cc2c1OC)CCc1cc2c(cc1-3)OCO2`: 57.3 ± 7.4%.
As for `C=CC(=O)N1C/C(=C\c2ccc(Cl)cc2)C(=O)/C(=C/c2ccc(Cl)cc2)C1`, the cell growth came out at 59.7 ± 22%.
Next, `Cc1ccc(S(=O)(=O)ON=C2CC(c3ccccc3)N(C)C(c3ccccc3)C2)cc1` (centres undefined): 96.7 ± 22%; `CCCc1c(Cl)nc(Cl)nc1Cl`: 96.4 ± 19%.
Next, `CCOc1ccccc1NC(=O)CC1Sc2ccccc2NC1=O` (centres undefined): 70.6 ± 14%.
Then `CCOC(=O)/C(=C/c1ccc(N(C)C)cc1)N(CC)CC`, with 85 ± 9.3%; and `CO[C@H]1/C=C\C=C(/C)C(=O)NC2=CC(=O)C(N)=C(C[C@@H](C)C[C@H](OC)[C@H](O)[C@@H](C)/C=C(\C)[C@@H]1OC(N)=O)C2=O`, with 29.6 ± 4.9%.
For the compound `CN(Cc1cnc2nc(N)nc(N)c2n1)c1ccc(C(=O)NC(CCC(=O)O)C(=O)O)c2ccccc12` (centres undefined), the cell growth was 84.7 ± 30%.
For `CN(C)c1ccc(/C=N/N=C2\C(=O)Nc3c(Cl)cc(Cl)cc32)cc1`, the cell growth is 106 ± 28%.
Next, `O=C1C=C(Nc2cccnc2)c2ccccc2C1=O`: 59.3 ± 11%; `COc1ccccc1Cc1nc(-c2ccccc2)nn(C2OC(COC(C)=O)C(OC(C)=O)C(OC(C)=O)C2OC(C)=O)c1=S` (centres undefined): 97.5 ± 16%.
With `Cc1ccc(S(=O)(=O)NC(=O)NC2=NC(C)(C)N(c3ccc(Cl)c(Cl)c3)C(N)=N2)cc1`, the cell growth was 84.1 ± 23%.
Next, `COC(=O)C1c2cc3c(c(O)c2C(OC2OC(C)C(OC)C(C)(OC)C2OC)CC1(C)O)C(=O)c1c(O)cc2c(c1C3=O)OC1OC2(C)C(O)C(N(C)C)C1O` (centres undefined): 51.8 ± 47%.
Then `CC(=O)N(C)c1ccc(Nc2cc(C)[nH]c3ccc4ncnc4c23)cc1`, with 81.9 ± 23%.
Then `O=C(NC1=C(Cl)C(=O)c2ccccc2C1=O)C(=O)C(C(=O)c1ccc2ccccc2c1)C1OC(=O)c2ccccc21` (centres undefined), with 89.6 ± 20%; and `CCCCS(=N)(=O)CCC(N)C(=O)O` (centres undefined), with 86.6 ± 8.1%.
For `Cc1nc(Cl)c(C)c(Cl)n1`, the cell growth was 88.2 ± 11%.
Next, `CN1c2c(nc(N)[nH]c2=O)NCC1CCNc1ccc(C(=O)NC(CCC(=O)O)C(=O)O)cc1` (centres undefined): 101 ± 20%; `C[n+]1ccc(Nc2ccc(NC(=O)c3ccc(Nc4cc[n+](C)c5ccc([N+](=O)[O-])cc45)cc3[N+](=O)[O-])cc2)cc1`: 70 ± 17%; `CCOC(=O)c1ccc(N=Cc2ccc(N(CCC#N)CCC#N)cc2)cc1`: 101 ± 20%.
Then `O=Nc1ccc(O)c2ncccc12`, with 82 ± 25%.
Next, `CC1OC1C(=O)C1(O)C(C)C(O)C23OC2(C(O)c2c(O)cccc2C3=O)C1O` (centres undefined): 23.6 ± 6.9%; `COc1cc(C[C@H]2c3cc(OC)c(OC)cc3CCN2C)c(Oc2cc3c(cc2OC)-c2c(OC)c(OC)cc4c2[C@H](C3)N(C)CC4)cc1OC`: 77.8 ± 11%; `CCN(CC)CCCNc1ncc(C)c2[nH]c3ccncc3c12`: 82.7 ± 8.6%.
Regarding `CCOC(=O)/N=C(\N)SCc1ccccc1`, the cell growth stood at 78.4 ± 11%.
Then `C/C(=N\Nc1nc2ccccc2s1)c1ccncn1`, with 30.8 ± 7.4%.
Then `O=C1C=C(Nc2ccccc2C(=O)CC(=O)C(=O)Nc2ccc(Cl)cc2)c2ccccc2C1=O`, with 49.4 ± 15%.
Then `Nc1ccc2c(c1)CN1C(=O)c3ccccc3C1=N2`, with 72.9 ± 5.6%.
Regarding `Cc1ccccc1NC(=O)C(=O)C(C(=O)c1ccccc1F)C1OC(=O)c2ccccc21` (centres undefined), the cell growth is 94.9 ± 13%.
Next, `OC(CN1CCCCC1)c1ccc(/C=C/c2ccc(Cl)cc2)cc1` (centres undefined): 112 ± 16%.
